PAD4 FP inh: inhibitors of human PAD4 | 0.41% of 330,000 active | recombinant PAD4, RCA probe fluorescence polarization | inhibition, % at 6.36 µM;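 active means percent inhibition above a cutoff equal to the mean of all tested compounds plus 3 SD, cut at about 15% in these data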;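 further: 0% = PAD4 with RCA probe and DMSO and 100% = probe without PAD4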
LYPLA2 counter: LYPLA2 (human) inhibition in PME1 counter-screen; O95372; AID 2177; recombinant LYPLA2, FP-Rh probe fluorescence polarization; 0.38% of 320,000 active; inhibition, % at 5.9 µM;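 active means inhibition above the screen-wide mean plus 3 SD, limit set per campaign, cut at about 26% in these data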;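 further: 0% = LYPLA2 with DMSO and 100% = wells lacking LYPLA2 enzyme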
Target sequence (O95372 whole entry, looked up): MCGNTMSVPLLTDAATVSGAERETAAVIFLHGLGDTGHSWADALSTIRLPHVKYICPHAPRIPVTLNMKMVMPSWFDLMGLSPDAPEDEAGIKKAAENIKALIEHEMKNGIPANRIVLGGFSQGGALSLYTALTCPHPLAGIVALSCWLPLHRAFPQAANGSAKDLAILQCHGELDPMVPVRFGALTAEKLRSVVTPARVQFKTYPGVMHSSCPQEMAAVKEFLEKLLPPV
PME-1 inh: blocks human protein phosphatase methylesterase 1; Q9Y570; recombinant PME-1, FP-Rh probe fluorescence polarization; inhibition, % at 5.9 µM; 0.53% of 320,000 active; AID 2130;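 active means inhibition above the campaign mean of all compounds plus 3 SD, cut at about 26% in these data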;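 further: competitive labeling of PME-1 active site by serine hydrolase directed probe; 0% = PME-1 with DMSO and 100% = wells lacking PME-1 enzyme; inhibitors block probe labeling so polarization falls and inhibition rises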
Fam108B inh: counter-screen for RBBP9 inhibitors: inhibitors of mouse Fam108B | recombinant Fam108B, FP-Rh probe fluorescence polarization | 0.33% of 300,000 active | inhibition, % at 9.51 µM;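 active means inhibition above the screen mean inhibition plus 3 SD, computed separately per campaign, cut at about 18% in these data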;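 further: inhibitors lower polarization as less probe binds the enzyme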
GSTO1 inh: GSTO1 inhibition, counter-screen for RBBP9 inhibitors; recombinant GSTO1, activity-based probe fluorescence polarization; inhibition, % at 5.96 µM; 1.1% of 300,000 active; P78417; AID 1974;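 active means inhibition above the campaign mean inhibition plus 3 SD, cut at about 35% in these data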;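 further: 0% = GSTO1-1 with DMSO and 100% = wells lacking GSTO1-1 enzyme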
Target sequence (P78417 whole entry, looked up): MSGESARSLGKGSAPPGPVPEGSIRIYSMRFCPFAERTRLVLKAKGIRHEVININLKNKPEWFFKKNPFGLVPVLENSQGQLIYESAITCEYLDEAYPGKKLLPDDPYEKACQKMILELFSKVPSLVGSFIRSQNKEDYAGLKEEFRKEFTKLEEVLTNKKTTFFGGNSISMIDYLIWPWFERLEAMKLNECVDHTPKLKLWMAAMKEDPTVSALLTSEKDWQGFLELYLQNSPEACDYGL
LYPLA1 counter: LYPLA1 (human) inhibition in PME1 counter-screen. recombinant LYPLA1, FP-Rh probe fluorescence polarization. inhibition, % at 5.9 µM. 0.16% of 320,000 active;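 active means inhibition above the mean of all tested compounds plus 3 SD, set per campaign, cut at about 14% in these data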;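 further: inhibitors block serine hydrolase probe labeling of LYPLA1 so polarization falls; 0% = enzyme with DMSO and 100% = wells lacking LYPLA1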
GSTO1 confirm: GSTO1 (human) inhibition, confirmation | shares compounds with GSTO1 inh | recombinant GSTO1, probe fluorescence polarization | inhibition, % at 5.96 µM | 54% of 2,400 active | AID 2176;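 active means inhibition above the primary screen's cutoff, its mean inhibition plus 3 SD, cut at about 35% in these data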;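 further: loss of polarization as inhibitors block binding of rhodamine sulfonate ester activity probe; 0% = GSTO1 with DMSO and 100% = wells lacking GSTO1 enzyme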
GSTO1 ABPP inh: inhibitors of recombinant human GSTO1; shares compounds with GSTO1 inh; gel ABPP SE-Rh probe fluorescence; inhibition, % at 1 µM; 30% of 130 active; AID 463110;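 active means inhibition of the enzyme GSTO1 above about 75%, limit read from the data; inactive means inhibition below that limit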
Numbers without * were called inactive; . = no result shown. This is a sample that favours compounds with a hit; in the whole collection about 1.8% have one here.

SMILES	PAD4 FP inh	LYPLA2 counter	PME-1 inh	Fam108B inh	GSTO1 inh	LYPLA1 counter	GSTO1 confirm	others
O=C(CCl)Nc1cccc(S(=O)(=O)NC2=NCCC2)c1	-2	0	-7	2	99*	0	99*
CCCCOc1ccc(-c2ncc(C(=O)O)c(C)n2)cc1	-1	-1	-3	-5	43*	-2	5
COc1ccc([N+](=O)[O-])cc1N(CC1CO1)S(=O)(=O)c1ccc(C)cc1 (stereo not drawn)	2	1	5	1	88*	1	98*	GSTO1 ABPP inh=44
COCc1c(C(=O)N/N=C/c2ccncc2)nnn1-c1nonc1N	-4	-5	-7	7	4	0	.
CCOC(=O)C1=C(C)N(c2ccc(OC)cc2)C(=O)/C1=C\c1ccc(O)c(OCC)c1	-3	6	4	5	57*	2	9
Cc1ccc(NS(=O)(=O)c2cccc(C(=O)Nc3cccnc3)c2)c(C)c1	2	.	.	.	.	.	.
Cc1cccc(CN2CCN(C(=O)c3cccc4ccccc34)CC2)c1	6	-2	7	-1	6	-3	.
CC1(C)Cc2ccccc2C2=NNC(=O)C2=N1	4	2	3	2	56*	1	82*
CCOC(=O)Cn1c(=O)oc2cc(S(=O)(=O)Nc3ccc(N(CC)CC)cc3C)ccc21	-1	-2	0	4	68*	-1	62*
CCOC(=O)c1ccc(OCC2NCCc3cc(OC)c(OC)cc32)cc1 (stereo not drawn)	-2	-2	-8	0	-7	2	.
N#CC1(NC(=O)COc2cccnc2[N+](=O)[O-])CCCCC1	-5	1	7	.	.	-1	.
Cc1cc(NC(=O)c2ccccc2)n(-c2nc3ccccc3[nH]2)n1	-5	-9	-4	-3	-5	-3	.
COc1cc(/C=C/c2[nH]c(=O)[nH]c(=O)c2[N+](=O)[O-])cc([N+](=O)[O-])c1O	0	2	-2	9	53*	-1	68*
Cc1ccc(N(CC(=O)NC2CC2)S(=O)(=O)c2ccccc2)c(C)c1	-10	-2	-3	-4	-5	1	.
COc1ccc(NC(=O)CSc2ccc3nnc(-c4cccnc4)n3n2)c(OC)c1	1	2	10	3	6	0	.
O=C1C(O)=C(O)C(=O)c2ccccc21	2	7	11	12	81*	5	68*
CCCCn1c(N)c(N(CC(C)C)C(=O)c2ccc(-c3ccc([N+](=O)[O-])cc3)o2)c(=O)[nH]c1=O	-7	5	-1	-1	-13	-2	.
CCN(CC)CCNc1cc(C)nc2c1C(=O)C(=O)C=C2N1CCCCC1	3	2	-7	0	77*	0	45*
COc1cc(O)cc2cc3c(c(O)c12)C(=O)CC(C)(O)O3 (stereo not drawn)	-5	2	1	-4	47*	0	31
N#Cc1cccc(S(=O)(=O)N2CCN(c3ccnc4cc(Cl)ccc34)CC2)c1	1	5	5	-3	-6	-2	.
O=C(NC1CCCCC1)C1CCCN1S(=O)(=O)c1ccc(Cl)cc1 (stereo not drawn)	1	2	-2	4	12	-7	.
O=C(CSc1nc(O)c(C2CCCCC2)c(=O)[nH]1)Nc1ccc(F)cc1	5	3	-1	1	-4	4	.
CCOC(=O)C1(C)/C(=N/Nc2ccc(S(N)(=O)=O)cc2)C(=O)C(=O)N1c1ccccc1 (stereo not drawn)	-11	-2	-5	1	9	-4	.
CSCCC(NC(=O)c1ccco1)C(=O)Nc1ccc(C)c(S(=O)(=O)N2CCOCC2)c1 (stereo not drawn)	-1	4	0	3	1	2	.
Clc1ss/c(=N\c2ccccn2)c1Cl	-3	1	2	-1	61*	0	45*
SMILES	PAD4 FP inh	LYPLA2 counter	PME-1 inh	Fam108B inh	GSTO1 inh	LYPLA1 counter	GSTO1 confirm	others
CC(C)CN(C(=O)COC(=O)c1c2c(nc3ccccc13)CCC2)c1c(N)n(Cc2ccccc2)c(=O)[nH]c1=O	-1	2	-8	-2	1	0	.
COc1ccccc1-c1nc2c3ccccc3nc(=S)n2[nH]1	5	3	-5	2	-12	-1	.
Cc1ccc(-n2nc3ccc(N)cc3n2)cc1Cl	3	-9	10	0	44*	-1	8
Cc1nn(-c2ccccc2)c2c1C1(C(=O)N(C(C)C)c3ccccc31)C(C#N)=C(N)O2 (stereo not drawn)	-2	7	4	0	40*	0	11
COc1cc2c(cc1OC)C(c1ccccc1)N(C(=O)CCl)CC2 (stereo not drawn)	6	-3	10	3	88*	1	96*	GSTO1 ABPP inh=75*
CC(=O)Nc1nonc1NC(C)=O	-1	-3	3	1	-3	3	.
O=C(Nc1ccccc1F)c1ccc([N+](=O)[O-])s1	1	7	6	-3	44*	4	12
COc1ccc(OC)c(/C=N/NC(=O)CCc2c(C)n[nH]c2C)c1	-4	2	3	0	-2	1	.
O=C1CC(NC(=O)C(F)(F)F)=NN1c1ccccc1	-13	-8	-5	-1	44*	-2	10
COC(=O)C(C(C)=O)C1=C/C(=N\S(=O)(=O)c2ccc(C)cc2)c2ccccc2C1=O (stereo not drawn)	-7	0	-1	-8	49*	-1	10
O=C(C1CCCN(S(=O)(=O)c2ccc(Br)cc2)C1)N1CCN(Cc2ccccc2)CC1 (stereo not drawn)	-7	5	10	0	-2	-4	.
O=[N+]([O-])c1ccc(CN2CCN(c3nc4ccccc4s3)CC2)cc1	-4	1	-5	-2	2	-1	.
O=C(c1ccccc1Oc1ccc([N+](=O)[O-])cc1)N1CCOCC1	0	-5	9	0	1	-1	.
COc1ccc2c(c1)CCN(C(=O)CCl)C2C1C(=O)CCCC1=O (stereo not drawn)	1	-5	3	3	40*	-2	81*	GSTO1 ABPP inh=35
Oc1ccc(NCc2ccccc2OCc2ccccc2)cc1	-6	7	24	5	84*	7	7
COc1ccc(S(=O)(=O)N2CCOCC2)cc1C(=O)NC1CCCCCC1	-3	-1	5	.	.	2	.
O=C(O)c1cc(N/N=C/c2ccc(N3CCOCC3)s2)ccc1Cl	-3	5	-3	16	39*	3	18
Cc1ccc(OCc2nc(-c3ccccn3)no2)c(Br)c1	0	-3	-4	2	3	0	.

From PubChem BioAssay
